The whole screen tested about 39,000 compounds, of which about 3,300 (8.5%) were called active. The sample as a whole holds a higher share of actives than the screen did.

The test system of the experiment is HepG2. Description: cytotoxicity call (relative viability < 0.9). Conditions: 10 µM.
`Cn1cnc(=O)c2ccccc21`: the cytotoxicity call is “inactive”.
Next, `CO[C@H]1CN(C)C(=O)c2cc(NS(C)(=O)=O)ccc2OC[C@H](C)N(C(=O)C2CCOCC2)C[C@@H]1C`: “inactive”; `O=C(C[C@@H]1CC[C@@H]2[C@H](COC[C@H](O)CN2C(=O)c2ccncc2)O1)NC1CCC1`: “inactive”; `COc1cccc(-c2cn(CC[C@@H]3CC[C@@H](NS(=O)(=O)c4ccccc4Cl)[C@H](CO)O3)nn2)c1`: “inactive”.
Take `C[C@@H]1CN([C@H](C)CO)S(=O)(=O)c2ccc(C#CCN(C)C)cc2O[C@@H]1CN(C)S(=O)(=O)c1cccc(F)c1`: the cytotoxicity call was “inactive”.
As to `COc1ccc(CN(C)C[C@@H]2OCCCC[C@@H](C)Oc3ccc(NC(=O)Nc4ccc(C(F)(F)F)cc4)cc3C(=O)N([C@@H](C)CO)C[C@H]2C)cc1`, the cytotoxicity call is “active”.
To `COc1ccc(CN(C)C[C@@H]2OCCCC[C@@H](C)Oc3ccc(NS(=O)(=O)c4ccc(C)cc4)cc3C(=O)N([C@H](C)CO)C[C@@H]2C)cc1` belongs “inactive”.
For `CN1N=C2CCN(C(=O)[C@@H](COCc3ccccc3)NC(=O)C(C)(C)N)C[C@@]2(Cc2ccccc2)C1=O`, the cytotoxicity call was “inactive”.
To `CCOC(=O)CN1C(=O)c2ccccc2C1=O` belongs “inactive”; to `COC(=O)[C@@H](Cc1ccc(-n2cc(COc3ccccc3/C=C(C)/C=C/C(=O)NO)nn2)cc1)N1CC2=CCCC=C[C@@H]2[C@H]1[C@H](O)Cc1ccccc1`, “active”.
To `O=C(Cc1ccccc1)NCCN1CCOCC1` belongs “inactive”; to `C[C@@H]1CCCCO[C@@H](CN(C)S(=O)(=O)c2cccs2)[C@@H](C)CN([C@H](C)CO)C(=O)c2cc(NC(=O)Nc3cccc4ccccc34)ccc2O1`, “inactive”.
For the compound `C[C@H](CO)N1C[C@H](C)[C@@H](CN(C)Cc2ccc3c(c2)OCO3)OCCCC[C@H](C)Oc2ccc(NC(=O)Cc3ccccc3)cc2C1=O`, the cytotoxicity call is “inactive”.
As for `C[C@H]1CN([C@@H](C)CO)C(=O)c2cccc(NC(=O)c3ccncc3)c2O[C@H]1CN(C)S(=O)(=O)c1cn(C)cn1`, the cytotoxicity call is “inactive”.
To `Cc1ccc(S(=O)(=O)N(C)C[C@H]2OCCCC[C@@H](C)Oc3ccc(NC(=O)NC4CCCCC4)cc3C(=O)N([C@H](C)CO)C[C@H]2C)cc1` belongs “active”; to `C[C@@H]1CCCCO[C@@H](CN(C)C(=O)Nc2ccc(C(F)(F)F)cc2)[C@H](C)CN([C@@H](C)CO)C(=O)c2cc(NS(=O)(=O)c3ccc(F)cc3)ccc2O1`, “active”.
To `CNC(=O)C[C@H]1CC[C@@H]2[C@H](COC[C@H](O)CN2C(=O)Nc2ccc3c(c2)OCO3)O1` belongs “inactive”; to `Clc1ccc(-c2onc3cc(-c4ccccc4)ccc23)cc1`, “active”.
To `C[C@H]1CCCCO[C@@H](CN(C)C(=O)Nc2ccccc2)[C@@H](C)CN([C@@H](C)CO)C(=O)c2cc(NC(=O)Cc3ccccc3)ccc2O1` belongs “inactive”.

(Values after the antibiotic and cytotoxicity screens of Wong et al. (2023).)
